Consider 36 compounds from ChEMBL document CHEMBL3433997, “St. Jude Leishmania screening dataset” (2016).

What all share (format): functional
In assay [1] the target is Solute carrier family 2, facilitated glucose transporter member 1 (Homo sapiens) (UniProt P11166). The experiment in a line: ST_JUDE_LEISH: Cytotoxicity at 2uM final concentration against transgenic Leishmania Mexicana promastigotes LmGLUT1 that are glucose transport deficient and complemented with the human glucose transporter GLUT1. Activity is measured by DNA content using SYBR green in vitro.
Solute carrier family 2, facilitated glucose transporter member 1 (Homo sapiens), sequence (P11166 whole entry): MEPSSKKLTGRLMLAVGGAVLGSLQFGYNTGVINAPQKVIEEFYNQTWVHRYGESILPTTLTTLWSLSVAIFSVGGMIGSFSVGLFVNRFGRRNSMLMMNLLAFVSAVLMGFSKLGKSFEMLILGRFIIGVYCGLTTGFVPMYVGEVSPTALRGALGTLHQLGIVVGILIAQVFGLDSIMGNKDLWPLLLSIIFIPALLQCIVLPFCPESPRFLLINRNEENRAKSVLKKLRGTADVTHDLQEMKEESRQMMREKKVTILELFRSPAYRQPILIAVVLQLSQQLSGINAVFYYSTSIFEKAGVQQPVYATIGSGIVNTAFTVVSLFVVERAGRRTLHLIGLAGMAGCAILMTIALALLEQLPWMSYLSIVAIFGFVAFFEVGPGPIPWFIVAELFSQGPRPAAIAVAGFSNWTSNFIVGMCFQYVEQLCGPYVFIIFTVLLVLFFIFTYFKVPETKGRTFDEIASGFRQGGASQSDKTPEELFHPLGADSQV

Assay [2] addresses Hexose transporter 1 (Plasmodium falciparum) (UniProt O97467). In words: ST_JUDE_LEISH: Cytotoxicity at 2uM final concentration against transgenic Leishmania Mexicana promastigotes LmPfHT that are glucose transport deficient and complemented with the Plasmodium falciparum hexose transporter. Activity is measured by DNA content using SYBR green in vitro.
The target in assay [3] is Glucose transporter (Leishmania mexicana) (UniProt O61059). The experiment in a line: ST_JUDE_LEISH: Cytotoxicity at 2uM final concentration against transgenic Leishmania Mexicana promastigotes LmGT2 that are glucose transport deficient and complemented with the L. Mexicana glucose transporter 2. Activity is measured by DNA content using SYBR green in vitro.

For the compound `CNC(=O)c1ccccc1Nc1nc(Nc2ccc(N3CCN(C)CC3)nc2)ncc1C`, the values for the inhibition in assay [1], in assay [2] and in assay [3] were 12%, 11.3% and 9.03%, respectively.

Turning to `COc1ccc2ncc(OC)c(CCN3CC[C@@H](NCc4ccc5c(n4)NC(=O)CS5)[C@H](O)C3)c2n1`, the inhibition in assay [1] was 1.21%; in assay [2] it was 1.17%; in assay [3], -0.86%.

For `C=CCC(C)n1ncc2c3c(N)nc(N)nc3ccc21` (stereo not drawn), the inhibition is 2.58% in assay [1], -0.39% in assay [2] and -0.24% in assay [3].

Turning to `COc1ccc(C2N=C(N)N=C(N)N2c2ccc(Cl)cc2)cc1OC` (stereo not drawn), the figures for the inhibition in assay [1], in assay [2] and in assay [3] were 2.61%, 2.52% and 2.93%, respectively.

Turning to `COc1cc(OC)c2c(C)cc(NCCCn3ccnc3)nc2c1`, the figures for the inhibition in assay [1], in assay [2] and in assay [3] were 2.59%, 3.68% and 0.88%, respectively.

As to `CC(C)CCOc1ccc(NC(=O)c2cccs2)cc1`, the figures for the inhibition in assay [1], in assay [2] and in assay [3] were 4.93%, 5.81% and 5.27%, respectively.

For the compound `CCc1c(CCNCCCC(C)CCNCCc2ccc(OC)c(OC)c2CC)ccc(OC)c1OC` (stereo not drawn), the inhibition in assay [1] worked out at 1.96%; in assay [2], 4.93%; in assay [3], 1.22%.

For `O=C(c1cc(-c2ccco2)n[nH]1)N1CCN(S(=O)(=O)c2ccc(Br)cc2)CC1`, the inhibition was found to be 10.8% in assay [1], 10.2% in assay [2] and 7.48% in assay [3].

Take `CCOc1ccc(C(C)NC(=O)Nc2ccccc2)cc1OCC` (stereo not drawn): the figures for the inhibition in assay [1], in assay [2] and in assay [3] were 4.28%, 2.66% and 2.96%, respectively.

As for `Cc1cc(N2CCCN(CC3CCCCC3)CC2)nc(Nc2ccc(Br)cc2)n1`, the inhibition in assay [1] is 1.81%; in assay [2] it was 6.86%; in assay [3], -2.12%.

As for `CCOC(=O)N[C@@H]1CN[C@@H](C#Cc2cc3c(Nc4ccc(OCc5cccc(F)c5)c(Cl)c4)ncnc3s2)C1`, the inhibition is -1.82% in assay [1], 0.54% in assay [2] and 0.09% in assay [3].

As to `Cc1cccc(-n2nc(C)c3c2NC(=O)CC3C(=O)c2ccc(Cl)s2)c1` (stereo not drawn), the inhibition was found to be 1.99% in assay [1], 4.4% in assay [2] and 2.73% in assay [3].

In the case of `COc1ccc(CC2(c3ccc(F)cc3)N=C(N)N(CCCc3cccnc3)C2=O)cc1` (stereo not drawn), the values for the inhibition in assay [1], in assay [2] and in assay [3] were 2.7%, 1.49% and 2.08%, respectively.

As to `Cc1cccc2nc(-c3cccc(-c4cccc(CNCCCN5CCCC5=O)c4)c3)[nH]c12`, the inhibition was -0.74% in assay [1], -0.59% in assay [2] and -1.17% in assay [3].

Take `C=C[C@]1(C)C[C@@H](OC(=O)c2cncn(COC)c2=O)[C@]2(C)[C@H](C)CC[C@]3(CCC(=O)[C@H]32)[C@@H](C)[C@@H]1O`: the inhibition in assay [1] was -0.03%; in assay [2], -0.92%; in assay [3] it was 0.15%.

For the compound `Oc1ccc(OCc2ccccn2)cc1`, the results for the inhibition in assay [1], in assay [2] and in assay [3] were 3.05%, 6.09% and 4.04%, respectively.

Turning to `Cc1noc(C)c1S(=O)(=O)N(C)Cc1ccc(-c2ccc(Cl)cc2)o1`, the inhibition in assay [1] is 1.57%; in assay [2] it was 1.24%; in assay [3], -2.43%.

In the case of `O=C(Nc1ccc(-c2cccc(-c3nc4cc(F)ccc4[nH]3)c2)cc1)c1ccncc1`, the figures for the inhibition in assay [1], in assay [2] and in assay [3] were 13.9%, 14.2% and 12.9%, respectively.

Turning to `O=C(Nc1nccs1)c1cn(-c2ccccc2)nc1-c1ccc(Cl)s1`, the inhibition in assay [1] came out at 3.1%; in assay [2], 2.82%; in assay [3] it was 3.16%.

Turning to `Oc1ccc(CCCc2cc(Oc3c(I)cc(CCc4ncc[nH]4)cc3I)ccc2O)cc1`, the values for the inhibition in assay [1], in assay [2] and in assay [3] were 1.08%, -0.28% and -1.55%, respectively.

Turning to `CCNc1cc(C(=O)N[C@@H](Cc2ccccc2)[C@H](O)CNCc2ccc3c(c2)OCCO3)cc(N2CCCCS2(=O)=O)c1`, the results for the inhibition in assay [1], in assay [2] and in assay [3] were 0.98%, 1.25% and 1.57%, respectively.

As to `Cc1cc(N[C@@H](CC(C)C)C(=O)NCCc2ccccc2)nc(NCCc2cccs2)n1`, the values for the inhibition in assay [1], in assay [2] and in assay [3] were 5%, 7.09% and 5.46%, respectively.

Take `CN(/N=C/c1ccc(Cl)cc1)c1nc(NCCc2ccc(O)cc2)nc(N2CCNCC2)n1`: the inhibition worked out at 7.69% in assay [1], 6.81% in assay [2] and 6.34% in assay [3].

Turning to `O=C(NCCN1CCN(S(=O)(=O)c2ccc(OC3CCNCC3)c(Br)c2)CC1)c1ccc(Cl)c(Cl)c1`, the inhibition stood at 3.33% in assay [1], 3.46% in assay [2] and 4.49% in assay [3].

Regarding `CN(C)CCCNc1nccc(N(C)c2ccc(NC(=O)Nc3cc(C(F)(F)F)ccc3F)cc2)n1`, the inhibition in assay [1] was 1.93%; in assay [2] it was -0.78%; in assay [3], -0.59%.

Take `N#Cc1ccc(-c2ccc(C(=O)NC3CCN(CCN4CCC(c5cn(CCO)c6ccccc56)CC4)CC3)cc2)cc1`: the inhibition was determined as 1.3% in assay [1], 1.27% in assay [2] and 1.44% in assay [3].

Turning to `O=C(NC(c1ccc(Cl)cc1)c1ccc2cccnc2c1O)c1ccccc1` (stereo not drawn), the values for the inhibition in assay [1], in assay [2] and in assay [3] were 0.27%, -0.02% and -2.91%, respectively.

As for `COc1cc2nc(NCCn3ccnc3C)nc(NCCc3ccccc3)c2cc1OC`, the inhibition turned out to be 1.91% in assay [1], 1.02% in assay [2] and 2.18% in assay [3].

For `CNc1ccc(CNCc2cccc(-c3ccc(-c4nc5cccc(C)c5[nH]4)cc3)c2)cc1`, the inhibition in assay [1] worked out at 7.63%; in assay [2], 5.63%; in assay [3] it was 0.87%.

With `Cc1ccc(C(=O)Nc2ccc(OC3CCN(CCC(C)C)C3)c(Cl)c2)cc1` (stereo not drawn), the inhibition in assay [1] came out at 3.79%; in assay [2], 4.8%; in assay [3], 3.43%.

For `CN1CC[C@@H](Oc2cc(NC(=O)Nc3ccccc3Br)ccc2Cl)C1`, the inhibition stood at 4.94% in assay [1], 3.71% in assay [2] and 2.59% in assay [3].

Turning to `CC(C)Cc1ccc(N2CCN(CCCCNC(=O)c3ccc(NC(=O)c4ccc(Cl)c(Cl)c4)cc3)CC2)cc1`, the inhibition in assay [1] is 1.28%; in assay [2], 1.46%; in assay [3] it was 0.21%.

For the compound `CCCNCc1ccc(-c2ccc(CN(CCOC)C(=O)Cc3cccnc3)cc2)nc1`, the inhibition was determined as 0.25% in assay [1], 1.34% in assay [2] and 3.67% in assay [3].

Turning to `Cc1cccc2nc(-c3ccc(-c4ccc(NC(=O)Nc5ccc(Cl)c(Cl)c5)cc4)s3)[nH]c12`, the results for the inhibition in assay [1], in assay [2] and in assay [3] were 1.5%, 1.27% and -6.86%, respectively.

Consider `Cc1cc(CN2CCCN(c3ccc4c(c3)CCN(Cc3ccc(-c5ncc[nH]5)cc3)CC4)CC2)n(C)n1`, for which the inhibition in assay [1] is -0.3%; in assay [2], -1.47%; in assay [3], -3.2%.

For the compound `COc1ccc(CNC2CCN(C)CC2)cc1-c1cccc(S(=O)(=O)NCc2ccccc2)c1`, the inhibition in assay [1] was 1.72%; in assay [2] it was 1.62%; in assay [3], 0.24%.

The inhibition is the change of the read-out against control, counted positive when it falls.
